Test results: PMC7862700, “An all-to-all approach to the identification of sequence-specific readers for epigenetic DNA modifications on cytosine”

Assays:
Test in all cases: DAPPL (digital affinity profiling via proximity ligation, sequencing); 10 mM Tris-HCl pH 7.5, 50 mM NaCl, 1 mM DTT, 4% glycerol, room temperature, 30 min; GST-TFs on glutathione beads, 16-mer random dsDNA library, 0.1% formaldehyde crosslink after washing; high values mean tight binding
Conditions in all cases: protein: recombinant; tags: N-terminal GST; dsDNA, one strand shown
ELK4 = molecular target: T1, ELK4 (Homo sapiens, UniProt P28324-2 1-405)
T1 sequence: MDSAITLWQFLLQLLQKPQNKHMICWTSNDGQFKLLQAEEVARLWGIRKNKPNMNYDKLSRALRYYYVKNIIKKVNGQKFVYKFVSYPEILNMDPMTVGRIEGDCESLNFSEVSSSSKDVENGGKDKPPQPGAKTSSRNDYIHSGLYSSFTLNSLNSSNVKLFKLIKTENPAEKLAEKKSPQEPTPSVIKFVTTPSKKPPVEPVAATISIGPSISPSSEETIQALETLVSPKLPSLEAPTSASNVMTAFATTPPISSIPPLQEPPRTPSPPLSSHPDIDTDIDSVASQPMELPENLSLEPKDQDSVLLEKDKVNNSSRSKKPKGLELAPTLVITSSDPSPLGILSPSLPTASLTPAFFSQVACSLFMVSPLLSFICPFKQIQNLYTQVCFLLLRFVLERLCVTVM
Summary of the method: (§1)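 Binding signal is each hexamer's read frequency for a factor divided by its frequency in the tag-only sample. The factors were GST-fused human transcription factors from yeast, captured on glutathione beads, DNA-barcoded and pooled with that sample. Pools were incubated with 200 nmole of a random double-stranded 16-mer DNA library in Tris/NaCl/DTT/glycerol buffer at room temperature for 30 min, then washed, crosslinked with 0.1% formaldehyde, proximity-ligated with BsaI/T4 ligase (1 h, 37 °C), PCR-amplified and sequenced on an Illumina NextSeq500.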

ETV2 = molecular target: T2, ETV2 (Homo sapiens, UniProt O00321 1-342)
T2 sequence: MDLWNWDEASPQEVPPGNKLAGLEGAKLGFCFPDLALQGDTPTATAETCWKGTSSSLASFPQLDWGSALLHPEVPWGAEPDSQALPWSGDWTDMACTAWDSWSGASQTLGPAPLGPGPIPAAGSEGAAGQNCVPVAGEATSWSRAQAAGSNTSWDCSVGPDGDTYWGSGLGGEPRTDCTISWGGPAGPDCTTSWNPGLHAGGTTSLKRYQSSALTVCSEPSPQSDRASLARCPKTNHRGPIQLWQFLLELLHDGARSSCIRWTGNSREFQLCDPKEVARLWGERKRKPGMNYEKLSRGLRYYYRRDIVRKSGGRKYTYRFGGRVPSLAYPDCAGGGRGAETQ
Summary of the method: as §1

CRX = CRX (Homo sapiens, UniProt O43186 1-299)
Sequence of CRX (O43186 whole entry): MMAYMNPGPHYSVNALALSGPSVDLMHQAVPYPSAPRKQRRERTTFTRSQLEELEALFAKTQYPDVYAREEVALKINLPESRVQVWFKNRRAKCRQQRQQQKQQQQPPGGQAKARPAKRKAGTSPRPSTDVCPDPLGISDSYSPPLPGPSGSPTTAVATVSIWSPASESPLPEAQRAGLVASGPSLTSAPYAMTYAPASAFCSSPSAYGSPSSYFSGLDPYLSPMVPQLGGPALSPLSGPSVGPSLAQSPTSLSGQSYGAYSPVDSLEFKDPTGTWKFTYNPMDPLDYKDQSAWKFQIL
Summary of the method: as §1

ETV1 = ETV1 (Homo sapiens, UniProt P50549 1-477)
Sequence of ETV1 (P50549 whole entry): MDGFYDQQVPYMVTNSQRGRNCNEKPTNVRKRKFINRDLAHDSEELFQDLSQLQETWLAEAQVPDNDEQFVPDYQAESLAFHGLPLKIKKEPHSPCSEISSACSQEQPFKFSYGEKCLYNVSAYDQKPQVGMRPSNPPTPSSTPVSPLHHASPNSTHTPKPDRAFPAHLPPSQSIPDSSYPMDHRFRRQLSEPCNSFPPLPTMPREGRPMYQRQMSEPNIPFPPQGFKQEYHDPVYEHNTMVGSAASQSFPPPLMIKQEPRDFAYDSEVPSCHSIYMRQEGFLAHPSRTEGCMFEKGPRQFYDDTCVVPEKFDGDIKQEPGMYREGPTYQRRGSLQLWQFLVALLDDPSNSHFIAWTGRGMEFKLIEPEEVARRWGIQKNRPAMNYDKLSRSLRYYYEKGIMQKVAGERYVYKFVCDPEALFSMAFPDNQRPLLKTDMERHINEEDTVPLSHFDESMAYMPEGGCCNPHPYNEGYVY
Summary of the method: as §1

ERF = molecular target: T3, ERF (Homo sapiens, UniProt P50548 1-548)
T3 sequence: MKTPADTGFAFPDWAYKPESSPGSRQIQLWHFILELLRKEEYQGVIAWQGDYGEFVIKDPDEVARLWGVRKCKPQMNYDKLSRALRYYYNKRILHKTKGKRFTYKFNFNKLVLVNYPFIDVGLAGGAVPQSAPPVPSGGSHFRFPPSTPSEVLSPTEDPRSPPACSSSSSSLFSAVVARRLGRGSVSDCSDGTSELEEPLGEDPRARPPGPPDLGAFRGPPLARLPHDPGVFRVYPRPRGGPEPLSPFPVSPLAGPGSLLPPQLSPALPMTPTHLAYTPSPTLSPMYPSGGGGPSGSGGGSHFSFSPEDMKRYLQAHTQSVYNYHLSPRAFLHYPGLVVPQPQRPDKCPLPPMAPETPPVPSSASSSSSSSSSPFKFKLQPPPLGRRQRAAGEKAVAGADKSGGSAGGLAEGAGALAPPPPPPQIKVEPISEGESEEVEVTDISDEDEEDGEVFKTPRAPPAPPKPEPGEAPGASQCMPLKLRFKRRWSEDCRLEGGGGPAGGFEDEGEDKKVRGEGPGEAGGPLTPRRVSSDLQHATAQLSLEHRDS
Summary of the method: as §1

ETV3L = molecular target: T4, ETV3L (Homo sapiens, UniProt Q6ZN32 1-361)
T4 sequence: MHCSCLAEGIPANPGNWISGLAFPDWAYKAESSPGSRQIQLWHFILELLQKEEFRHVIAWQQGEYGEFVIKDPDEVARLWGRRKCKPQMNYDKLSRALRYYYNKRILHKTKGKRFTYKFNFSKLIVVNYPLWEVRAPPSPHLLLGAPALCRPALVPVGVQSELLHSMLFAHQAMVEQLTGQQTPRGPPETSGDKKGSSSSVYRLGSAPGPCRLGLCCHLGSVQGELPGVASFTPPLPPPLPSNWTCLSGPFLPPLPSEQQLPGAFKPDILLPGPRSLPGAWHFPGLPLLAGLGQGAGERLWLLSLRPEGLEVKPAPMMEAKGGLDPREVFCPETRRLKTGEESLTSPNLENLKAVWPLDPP
Summary of the method: as §1

ETS2 = molecular target: T5, ETS2 (Homo sapiens, UniProt P15036 1-469)
T5 sequence: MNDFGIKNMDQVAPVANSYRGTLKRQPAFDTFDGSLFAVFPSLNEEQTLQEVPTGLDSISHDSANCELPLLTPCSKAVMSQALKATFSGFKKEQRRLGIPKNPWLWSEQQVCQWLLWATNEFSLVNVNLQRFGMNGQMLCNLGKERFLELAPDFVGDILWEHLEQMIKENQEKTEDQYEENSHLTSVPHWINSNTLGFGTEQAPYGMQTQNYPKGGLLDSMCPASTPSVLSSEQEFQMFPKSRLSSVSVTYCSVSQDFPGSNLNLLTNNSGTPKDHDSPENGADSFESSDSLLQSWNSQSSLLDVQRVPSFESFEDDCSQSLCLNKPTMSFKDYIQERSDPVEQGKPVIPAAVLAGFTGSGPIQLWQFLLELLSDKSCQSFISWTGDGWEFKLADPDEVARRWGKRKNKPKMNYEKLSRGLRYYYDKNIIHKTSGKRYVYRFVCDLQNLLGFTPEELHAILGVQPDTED
Summary of the method: as §1

ETV7 = molecular target: T6, ETV7 (Homo sapiens, UniProt Q9Y603 1-341)
T6 sequence: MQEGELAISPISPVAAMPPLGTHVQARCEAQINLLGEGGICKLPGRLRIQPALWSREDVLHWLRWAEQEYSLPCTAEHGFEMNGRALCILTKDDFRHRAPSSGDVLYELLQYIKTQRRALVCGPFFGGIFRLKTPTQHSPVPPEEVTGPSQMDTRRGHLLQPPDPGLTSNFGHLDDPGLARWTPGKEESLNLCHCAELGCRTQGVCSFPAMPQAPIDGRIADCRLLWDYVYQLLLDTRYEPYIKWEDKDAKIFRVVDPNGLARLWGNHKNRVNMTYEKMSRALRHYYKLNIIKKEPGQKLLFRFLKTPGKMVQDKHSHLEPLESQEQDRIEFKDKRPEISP
Summary of the method: as §1

ETV3 = molecular target: T7, ETV3 (Homo sapiens, UniProt P41162-2 1-143)
T7 sequence: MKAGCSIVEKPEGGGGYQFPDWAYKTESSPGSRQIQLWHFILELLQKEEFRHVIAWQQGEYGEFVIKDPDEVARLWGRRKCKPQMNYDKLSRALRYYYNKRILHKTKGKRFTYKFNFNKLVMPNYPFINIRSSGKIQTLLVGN
Summary of the method: as §1

ETV6 = ETV6 (Homo sapiens, UniProt P41212 1-452)
Sequence of ETV6 (P41212 whole entry): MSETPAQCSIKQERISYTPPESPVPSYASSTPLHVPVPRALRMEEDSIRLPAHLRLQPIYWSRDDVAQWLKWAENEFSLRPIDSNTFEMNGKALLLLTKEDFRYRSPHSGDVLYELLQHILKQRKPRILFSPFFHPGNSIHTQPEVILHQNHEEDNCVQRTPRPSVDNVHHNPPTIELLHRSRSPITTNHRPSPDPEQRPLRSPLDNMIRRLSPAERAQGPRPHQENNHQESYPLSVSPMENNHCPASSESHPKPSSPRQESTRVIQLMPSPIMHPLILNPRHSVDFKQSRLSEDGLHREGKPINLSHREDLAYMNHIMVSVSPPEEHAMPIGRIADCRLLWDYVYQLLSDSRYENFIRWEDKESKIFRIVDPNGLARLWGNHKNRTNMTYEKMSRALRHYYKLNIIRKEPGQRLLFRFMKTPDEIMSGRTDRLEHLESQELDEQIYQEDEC
Summary of the method: as §1

TCAGCT
binding signal (ELK4): 1.14 fold enrichment (6-mer frequency, TF over GST control)
binding signal (ETV2): 1.11 fold enrichment (6-mer frequency, TF over GST control)
binding signal (CRX): 1.39 fold enrichment (6-mer frequency, TF over GST control)
binding signal (ETV1): 1.14 fold enrichment (6-mer frequency, TF over GST control)
binding signal (ERF): 1.09 fold enrichment (6-mer frequency, TF over GST control)
binding signal (ETV3L): 1.09 fold enrichment (6-mer frequency, TF over GST control)
binding signal (ETS2): 1.14 fold enrichment (6-mer frequency, TF over GST control)
binding signal (ETV7): 1.01 fold enrichment (6-mer frequency, TF over GST control)
binding signal (ETV3): 1.05 fold enrichment (6-mer frequency, TF over GST control)
binding signal (ETV6): 1.04 fold enrichment (6-mer frequency, TF over GST control)
